# Source: PubChem BioAssay (NCATS)
# Inconclusive results are not listed. Where a call stands in place of a potency, no number is given. Activity calls are given as the source filed them. Calls come from the whole dose curve; as a rule, active = well fitted cell-killing curve with a large enough effect; inconclusive = small, poorly fitted or top-dose-only effect; inactive = flat fitted curve, though single readings scatter.
# Experiments:
# [1] = Cell Viability - LYMP2-013 (AID 970); note: nearly all actives have a fitted effect of over 55% in size; note: potency is the fitted concentration of half-maximal effect
# Outline: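 CellTiter-Glo luminescence (cellular ATP) read after 30 min at RT. Cells: human lymphoblastoid line, 2500/well, 24 hr compound exposure at 37 C. Tetraoctylammonium bromide positive control; AC50 via standard Hill fit of qHTS titrations.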
# [2] = Cell Viability - LYMP2-015 (AID 971); note: nearly all actives have a fitted effect of over 55% in size
# Outline: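 qHTS cytotoxicity: 2500 cells/well, 5 hr 37 C, compound 24 hr 37 C, CellTiter-Glo 30 min RT, luminescence. Loss of ATP = toxicity; AC50 via standard Hill fit.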
# [3] = Cell Viability - LYMP2-021 (AID 974);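 note: compound exposure lasts 24 hours at 37 °C; nearly all actives have a fitted effect of over 55% in size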; note: potency is the fitted concentration of half-maximal effect
# Outline: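 ATP luminescence (CellTiter-Glo, 30 min RT) after 24 h compound exposure at 37 C; 2500 human lymphoblastoid cells/well, 5 h settle beforehand. Cytotoxicity = concentration-dependent ATP drop, AC50 by Hill fit.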
# [4] = Cell Viability - LYMP2-023 (AID 975); note: nearly all actives have a fitted effect of over 55% in size; note: potency is the fitted concentration of half-maximal effect
# Outline: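 CellTiter-Glo luminescence after 30 min at room temperature; decrease in intracellular ATP reflects toxicity. Cells: human lymphoblastoid line, 2500/well, 24 hr compound exposure at 37 C. AC50 fitted to standard Hill equation from concentration-response.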
# [5] = Cell Viability - LYMP2-025 (AID 976); note: series mostly up to about 92 µM
# Outline: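 CellTiter-Glo luminescence (cellular ATP) after 24 h compound exposure at 37 C; LYMP2-025 human lymphoblastoid cells, 2500/well, complete medium. Tetraoctylammonium bromide positive control. AC50 by Hill equation fit of qHTS concentration-response.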
# [6] = Cell Viability - LYMP2-002 (AID 977); note: series mostly up to about 92 µM
# Outline: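 Human lymphoblastoid cells (2500/well) in complete medium were preincubated 5 hr at 37 C, then exposed to compounds for 24 hr at 37 C. Intracellular ATP was read by CellTiter-Glo luminescence; AC50 came from Hill-equation concentration-response fits.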
# [7] = Cell Viability - LYMP2-007 (AID 979);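 note: cells exposed to compound for 24 h before reading; nearly all actives have a fitted effect of over 60% in size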; note: potency is the fitted concentration of half-maximal effect
# Outline: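 qHTS cytotoxicity: 2500 cells/well, 5 hr 37 C settle, compound 24 hr 37 C, CellTiter-Glo 30 min RT, luminescence. Decrease in ATP = toxicity. AC50 by standard Hill equation; tetraoctylammonium bromide positive control.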
# [8] = Cell Viability - LYMP2-008 (AID 980); note: nearly all actives have a fitted effect of over 60% in size; note: potency is the fitted concentration of half-maximal effect
# Outline: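 Luminescent ATP read-out (CellTiter-Glo, 30 min RT) after 24 hr compound exposure at 37 C of human lymphoblastoid cells in complete medium. Decrease in ATP taken as cytotoxicity; AC50 derived by standard Hill fit of qHTS concentration-response data.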
# [9] = Cell Viability - LYMP2-019 (AID 973); note: nearly all actives have a fitted effect of over 55% in size
# Outline: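 qHTS, 1536-well; 2500 cells/well; 5 hr pre-incubation, 24 hr compound exposure, 37 C; CellTiter-Glo added, 30 min RT; luminescence read; AC50 via standard Hill equation.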
# [10] = Cell Viability - LYMP2-006 (AID 978); note: series mostly up to about 92 µM; nearly all actives have a fitted effect of over 60% in size
# Outline: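 qHTS, 1536-well; 2500 cells/well, 5 hr 37 C; cpd 24 hr 37 C; CellTiter-Glo 30 min RT; luminescence. Tetraoctylammonium bromide pos. ctrl. AC50 via Hill eqn.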
Structure (SMILES),Potency [1],outcome [2],Potency [3],Potency [4],outcome [5],outcome [6],Potency [7],Potency [8],outcome [9],outcome [10]
NC(=O)c1ncn([C@@H]2O[C@H](CO)[C@@H](O)[C@H]2O)n1,inactive,inactive,inactive,inactive,inactive,inactive,inactive,inactive,,
[Cl][In]([Cl])[Cl],inactive,inactive,inactive,inactive,inactive,inactive,inactive,inactive,inactive,inactive
O=C1c2c(O)cccc2Cc2cccc(O)c21,inactive,inactive,inactive,inactive,inactive,inactive,inactive,inactive,inactive,inactive
NCCNCCNCCN,inactive,inactive,inactive,inactive,inactive,inactive,inactive,inactive,inactive,
C[C@]12C[C@H](O)[C@H]3[C@@H](CCC4=CC(=O)CC[C@@]43C)[C@@H]1CC[C@@H]2C(=O)CO,inactive,inactive,inactive,inactive,inactive,inactive,inactive,inactive,inactive,inactive
Cc1c(O)cccc1C(=O)N[C@@H](CSc1ccccc1)[C@H](O)CN1C[C@H]2CCCC[C@H]2C[C@H]1C(=O)NC(C)(C)C,50.1 µM (active),,50.1 µM (active),50.1 µM (active),,,50.1 µM (active),39.8 µM (active),,
NC(=O)N/N=C/c1ccc([N+](=O)[O-])o1,inactive,,inactive,,,,inactive,,,
CC1(C)[C@@H]2CC[C@@]1(C)C(=O)C2,inactive,inactive,inactive,inactive,inactive,inactive,inactive,inactive,inactive,inactive
O=C1O[C@H]([C@@H](O)CO)C(O)=C1O,inactive,inactive,inactive,inactive,inactive,inactive,inactive,inactive,inactive,inactive
NCCNCCNCCNCCN,inactive,inactive,inactive,inactive,inactive,inactive,inactive,inactive,inactive,inactive
COC(=O)C1=C(C)NC(C)=C(C(=O)OC)C1c1ccccc1[N+](=O)[O-],,,,,inactive,,,,,
Oc1cccc(O)c1,inactive,inactive,inactive,inactive,inactive,inactive,inactive,inactive,inactive,inactive
CN(C)CCC=C1c2ccccc2CCc2ccccc21,,,,,inactive,,,,,
Cc1cc2nc3c(=O)[nH]c(=O)nc-3n(C[C@H](O)[C@H](O)[C@H](O)CO)c2cc1C,inactive,inactive,inactive,inactive,inactive,inactive,inactive,inactive,inactive,inactive
Nc1ccc(S(=O)(=O)Nc2nccs2)cc1,inactive,inactive,inactive,inactive,inactive,inactive,inactive,inactive,,inactive
CC12CCC(CC1)C(C)(C)O2,inactive,inactive,inactive,inactive,,inactive,inactive,inactive,inactive,inactive
COc1ccccc1O,inactive,inactive,inactive,inactive,inactive,inactive,inactive,inactive,inactive,inactive
CCCCCCCCCCCCOS(=O)(=O)O,inactive,inactive,inactive,inactive,inactive,inactive,inactive,inactive,inactive,inactive
CCCCOC(=O)c1ccc(O)cc1,inactive,inactive,inactive,inactive,inactive,inactive,inactive,inactive,inactive,inactive
Cc1cc(CC(=O)O)n(C)c1C(=O)c1ccc(Cl)cc1,inactive,inactive,inactive,inactive,inactive,inactive,inactive,inactive,inactive,inactive
